Measured values from PubChem BioAssay.
Active and inactive are the calls of the source.

Experiments:
[1] = optical density shifts of acrAB sulA E. coli – strain DRC41, OD650, 48 h, E. coli filamentation inducer project, primary screen (AID 1152); conditions: higher = more signal, called active from +8 up or from −8 down;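 note: E. coli MC1000 strain DRC41 lacking acrAB efflux pump and sulA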
[2] = probe aLefty1 binding on compound microarray – biochemical, small-molecule microarray, 635/667 nm fluorescence, primary screen (AID 1153); conditions: higher = more signal;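 note: score merges spot fluorescence with signal-to-noise ratio from the scanned slide images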
[3] = plasmodial surface anion channel blockers, osmotic lysis – cell-based, P. falciparum Indochina, OD700, 1 h, primary screen (AID 1154); conditions: P. falciparum Indochina infected RBC osmotic lysis, higher = more signal, called active from +8 up or from −8 down
[4] = plasmodial surface anion channel blockers, osmotic lysis – cell-based, P. falciparum Indochina, OD700, 2 h, primary screen (AID 1155);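 note: lysis reports solute entry through the parasite surface anion channel PSAC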; conditions: P. falciparum Indochina infected erythrocytes, higher = more signal, called active from +8 up or from −8 down
[5] = changes in parasitized red cell lysis, either direction – P. falciparum Indochina, OD700, 3 h, PSAC antagonist project, primary screen (AID 1156); conditions: P. falciparum-infected erythrocytes, osmotic lysis, higher = more signal, called active from +8 up or from −8 down
[6] = plasmodial surface anion channel blockers, osmotic lysis – cell-based, P. falciparum Indochina, OD700, 18 h, primary screen (AID 1157); conditions: P. falciparum Indochina infected erythrocytes, osmotic lysis OD700, 18 h; higher = more signal, called active from +8 up or from −8 down
[7] = S6 kinase pathway phospho-S6 level changes – cell-based, A549, cytoblot, luminescence, serum-stimulated, primary screen (AID 1158); conditions: 5 h, higher = more signal;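 note: serum-stimulated A549 lung adenocarcinoma cells; signal is phosphorylated S6 detected by cytoblot immunostaining with HRP secondary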
[8] = biological target: NADPH oxidase 2 (Homo sapiens) (UniProt P04839); test: compounds shifting NOX2 Amplex Red fluorescence – cell-based, HEK293-NOX2, PMA-stimulated, NOX inhibitor project, primary screen (AID 1159); conditions: 45 min, higher = more signal, called active from +8 up or from −8 down; note: test concentration not given here
[9] = biological target: NADPH oxidase 4 (Homo sapiens) (UniProt Q9NPH5); test: compounds shifting NOX4 Amplex Red fluorescence – cell-based, HEK293-NOX4, tetracycline-induced, NOX inhibitor project, primary screen (AID 1160); conditions: HEK293-NOX4, Amplex Red H2O2 fluorescence, 45 min; higher = more signal, called active from +8 up or from −8 down
[10] = biological target: NADPH oxidase 5 (Homo sapiens) (UniProt Q96PH1); test: compounds shifting NOX5 Amplex Red fluorescence – cell-based, HEK293-NOX5, NOX inhibitor project, primary screen (AID 1161); conditions: HEK293-NOX5, ionomycin, 45 min, higher = more signal
[11] = compound effects on lung adenocarcinoma cell viability – A549, calcein-AM fluorescence, 48 h, basal, profiling panel (AID 1162); conditions: higher = more signal; note: test concentration not given here
[12] = compound effects on differentiated 3T3-L1 adipocyte viability – cell-based, 3T3-L1 adipocytes, calcein-AM fluorescence, 48 h, basal, profiling panel (AID 1163); conditions: 3T3-L1 adipocytes viability, higher = more signal; note: test concentration not given here
[13] = compound effects on hepatocellular carcinoma cell viability – HepG2, calcein-AM fluorescence, 48 h, basal, profiling panel (AID 1164); conditions: higher = more signal; note: test concentration not given here
[14] = compound effects on multiple myeloma cell viability – MM1S, calcein-AM fluorescence, 48 h, basal, profiling panel (AID 1165); conditions: higher = more signal; note: test concentration not given here
[15] = calcein-AM signal in unstimulated myeloma cells – cell-based, calcein-AM fluorescence, 48 h, PK04 Diversity Set, profiling panel (AID 1166); conditions: RPMI8226 myeloma viability, higher = more signal;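 note: cells grown under basal conditions without added stimulus; test concentration not given here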
[16] = JC-1 mitochondrial signal, unstimulated HepG2 cells – cell-based, JC-1 fluorescence, 24 h, 100 nL compound, profiling panel (AID 1167); conditions: HepG2 mitochondrial potential, higher = more signal; note: test concentration not given here
[17] = JC-1 mitochondrial signal, unstimulated adipocytes – cell-based, JC-1 fluorescence, 3T3-L1 adipocytes, 24 h, 100 nL compound, profiling panel (AID 1168); conditions: JC-1 mitochondrial fluorescence, higher = more signal, called active from +8 up or from −8 down; note: test concentration not given here
[18] = JC-1 mitochondrial signal, unstimulated myeloma cells – cell-based, JC-1 fluorescence, RPMI8226, 24 h, 100 nL compound, profiling panel (AID 1169); conditions: JC-1 mitochondrial potential fluorescence, higher = more signal; note: test concentration not given here
[19] = JC-1 mitochondrial signal, unstimulated MM1S myeloma – cell-based, JC-1 fluorescence, 24 h, 100 nL compound, profiling panel (AID 1170); conditions: MM1S mitochondrial potential, higher = more signal; note: test concentration not given here
[20] = resazurin metabolic signal in A549 cells – cell-based, resazurin fluorescence, 24 h, PK04 Diversity Set, profiling panel (AID 1171); conditions: A549 viability, higher = more signal, called active from +8 up or from −8 down; note: test concentration not given here

Sequence of NADPH oxidase 4 (Homo sapiens) (Q9NPH5 whole entry, looked up): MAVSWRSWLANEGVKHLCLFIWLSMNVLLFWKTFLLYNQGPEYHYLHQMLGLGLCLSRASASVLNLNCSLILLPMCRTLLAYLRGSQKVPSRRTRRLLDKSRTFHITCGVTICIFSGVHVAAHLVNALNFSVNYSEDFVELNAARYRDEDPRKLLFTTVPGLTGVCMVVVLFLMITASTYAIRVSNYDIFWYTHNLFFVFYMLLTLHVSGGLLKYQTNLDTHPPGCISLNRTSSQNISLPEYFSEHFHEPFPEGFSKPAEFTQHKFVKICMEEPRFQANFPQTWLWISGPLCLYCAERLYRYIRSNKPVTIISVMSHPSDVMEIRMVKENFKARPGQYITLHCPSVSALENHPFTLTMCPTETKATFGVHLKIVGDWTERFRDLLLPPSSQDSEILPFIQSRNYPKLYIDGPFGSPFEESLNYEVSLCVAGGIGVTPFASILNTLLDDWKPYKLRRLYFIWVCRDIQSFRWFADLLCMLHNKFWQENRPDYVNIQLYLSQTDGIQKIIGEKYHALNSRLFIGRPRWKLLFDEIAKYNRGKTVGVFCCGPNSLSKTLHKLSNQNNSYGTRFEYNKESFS
Sequence of NADPH oxidase 5 (Homo sapiens) (Q96PH1 whole entry, looked up): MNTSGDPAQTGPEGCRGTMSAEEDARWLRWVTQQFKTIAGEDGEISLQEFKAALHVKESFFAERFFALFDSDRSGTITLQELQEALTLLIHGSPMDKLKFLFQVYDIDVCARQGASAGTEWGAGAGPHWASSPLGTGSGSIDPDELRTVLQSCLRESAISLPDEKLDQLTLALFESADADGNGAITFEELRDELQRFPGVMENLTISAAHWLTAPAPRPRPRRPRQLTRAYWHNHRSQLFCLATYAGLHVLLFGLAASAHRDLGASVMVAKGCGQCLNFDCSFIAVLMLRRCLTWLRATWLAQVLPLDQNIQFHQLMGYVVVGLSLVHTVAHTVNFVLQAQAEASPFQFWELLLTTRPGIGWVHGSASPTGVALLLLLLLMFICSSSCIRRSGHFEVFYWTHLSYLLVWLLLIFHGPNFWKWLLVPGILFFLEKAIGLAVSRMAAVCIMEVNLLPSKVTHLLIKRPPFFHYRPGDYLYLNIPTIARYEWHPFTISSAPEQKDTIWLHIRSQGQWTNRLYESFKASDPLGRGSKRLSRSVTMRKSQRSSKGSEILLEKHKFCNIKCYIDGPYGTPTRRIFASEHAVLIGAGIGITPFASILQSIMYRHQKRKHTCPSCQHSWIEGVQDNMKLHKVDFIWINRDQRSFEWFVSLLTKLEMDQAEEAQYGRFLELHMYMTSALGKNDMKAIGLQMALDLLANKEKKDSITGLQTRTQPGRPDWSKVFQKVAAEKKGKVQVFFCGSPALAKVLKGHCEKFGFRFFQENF
Sequence of NADPH oxidase 2 (Homo sapiens) (P04839 whole entry, looked up): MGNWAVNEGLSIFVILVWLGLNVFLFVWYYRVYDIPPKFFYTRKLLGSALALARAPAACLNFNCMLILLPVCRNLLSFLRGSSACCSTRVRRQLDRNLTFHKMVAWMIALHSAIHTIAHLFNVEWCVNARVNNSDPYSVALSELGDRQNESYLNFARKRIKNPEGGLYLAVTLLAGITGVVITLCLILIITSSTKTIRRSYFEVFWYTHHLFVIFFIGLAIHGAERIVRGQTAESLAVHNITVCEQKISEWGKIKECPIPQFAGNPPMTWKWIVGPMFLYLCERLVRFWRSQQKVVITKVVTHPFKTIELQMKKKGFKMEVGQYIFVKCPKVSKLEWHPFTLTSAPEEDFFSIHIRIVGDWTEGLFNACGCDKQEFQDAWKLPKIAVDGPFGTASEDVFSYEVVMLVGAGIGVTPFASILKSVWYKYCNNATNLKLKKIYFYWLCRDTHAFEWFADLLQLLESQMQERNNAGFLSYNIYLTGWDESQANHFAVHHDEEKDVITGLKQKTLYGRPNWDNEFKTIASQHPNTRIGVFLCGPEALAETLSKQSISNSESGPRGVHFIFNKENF

SMILES | z-score [1] | composite z-score [2] | z-score [3] | z-score [4] | z-score [5] | z-score [6] | z-score [7] | z-score [8] | z-score [9] | z-score [10] | z-score [11] | z-score [12] | z-score [13] | z-score [14] | z-score [15] | z-score [16] | z-score [17] | z-score [18] | z-score [19] | z-score [20]
C=CCC(OC(C)=O)[C@@H]1[C@@H](N(Cc2ccc(-c3cccc(C(F)(F)F)c3)o2)C(=O)c2cccc3ccccc23)c2cc(OCCCO)ccc2N1C(=O)Cc1ccc(OC)cc1 (stereo not given in full) | 0.386 (inactive) | -0.0818 | 1.62 (inactive) | 0.753 (inactive) | 1.94 (inactive) | 0.702 (inactive) | 0.461 | -3.21 (inactive) | -1.73 (inactive) | -1.49 | 0.546 | 0.612 | 0.598 | -1.16 | -1.76 | 2.32 | 0.0601 (inactive) | -0.748 | -0.0799 | 0.643 (inactive)
CN1C(=O)[C@@]2(Cc3ccccc3)N=C(c3ccc(OCCCO)cc3)O[C@H]2c2ccccc21 | -0.0237 (inactive) | 0.501 | 31.8 (active) | 30.4 (active) | 2.93 (inactive) | 2.65 (inactive) | 0.385 | -1.74 (inactive) | 0.151 (inactive) | -1.64 | -1.11 | -0.597 | -1.61 | -2.71 | -4.45 | 0.384 | 1.69 (inactive) | -1.26 | -1.89 | -0.788 (inactive)
NC(=O)[C@H]1[C@@H]2C(=O)O[C@@H](c3ccccc3)[C@@H](c3ccccc3)N2[C@@H](c2ccc(O)cc2)[C@]12C(=O)Nc1ccc(C#CC3=CCCCC3)cc12 | -1.35 (inactive) | 0.145 | 3.07 (inactive) | 1.45 (inactive) | 0.28 (inactive) | 1.4 (inactive) | -0.425 | 1.18 (inactive) | 0.425 (inactive) | 0.563 | -1.8 | 0.741 | -3.91 | -3.33 | -4.54 | -3.68 | -2.09 (inactive) | -1.16 | -1.32 | -0.3 (inactive)
COCC(=C=CC[C@@H](O)c1ccc(OCCO)cc1)CCO | 1.15 (inactive) | 0.0391 | 6.19 (inactive) | 0.492 (inactive) | 1.32 (inactive) | 0.381 (inactive) | 0.357 | -2.03 (inactive) | -0.406 (inactive) | -0.727 | 1.46 | 0.376 | 0.875 | 0.676 | 0.786 | 1.32 | 0.87 (inactive) | -0.756 | -1.1 | 1.12 (inactive)
C=C(/C(=C/C[C@H](OC(=O)c1ccncc1)c1ccccc1OCCO)c1cnc2ccccc2c1)C(C)C | -0.227 (inactive) | 0.313 | 11.1 (active) | 1.86 (inactive) | 1.41 (inactive) | 0.553 (inactive) | 0.125 | -1.71 (inactive) | -0.391 (inactive) | -0.914 | 0.0894 | -0.253 | -0.444 | -1.26 | -0.906 | 0.96 | -0.482 (inactive) | -0.331 | -0.174 | 1.35 (inactive)
[N-]=[N+]=NCc1ccccc1[C@@H]1OC(c2ccc(OCCCO)cc2)=N[C@]1(Cc1ccccc1N=[N+]=[N-])C(=O)N1CCCCC1 | 0.155 (inactive) | 0.358 | 16.3 (active) | 2.78 (inactive) | 1.15 (inactive) | 0.86 (inactive) | 0.0177 | -1.45 (inactive) | 0.924 (inactive) | 1.17 | -0.135 | -0.843 | 0.461 | -2.31 | -3.75 | 0.913 | -0.922 (inactive) | -1.19 | -2.04 | -0.484 (inactive)
